# Source: PubChem BioAssay (Tox21)
# Unmarked numbers belong to inactive results. The source made the active and inactive calls. Calls come from the whole dose curve; as a rule, active = well fitted curve in the direction sought with a large enough effect in the repeat runs; inconclusive = weak or mixed curves; inactive = flat fitted curve, though single readings scatter.
# Experiment: qHTS assay to test for compound auto fluorescence at 535 nm (green) in HepG2 cell free culture (AID 720686)
# Conditions: Cell-free medium, green autofluorescence 485/535 nm; series mostly up to 91.3 µM; fluorescence, % of fluorescein control: at the top concentration
# From the text: U.S. Tox21 Program National Center for Advancing Translational Sciences [NCATS] NIH Chemical Genomics Center [NCGC] U.S. Environmental Protection Agency [EPA] National Institutes of Environmental Health Sciences [NIEHS] National Toxicology Program [NTP] U.S. Food and Drug Administration [FDA] Tox21 Assay Overview: Compound auto fluorescence often interferes with screening of the compound library against various biological targets and signaling pathways. Some of these compounds may have fluorophoric properties. Such properties may interfere with the assay outputs resulting in false positives and/or negatives. To decrease such complications and ensure the compound activities are relevant in terms of biological response, the Tox21 10K compound library was screened for auto fluorescence. From the fluorophores used as reporter signals in our screening assays, the auto fluorescence equivalencies of compounds against three fluorophores have been evaluated: Triamterene, Fluorescein and Rose Bengal sodium for blue, green and red fluorescence, respectively. The fluorescence intensities were measured using Excitation/Emission wavelengths at 405/460nm, 485/535nm and 540/590nm for blue, green and red labels, respectively. This assay includes the green fluorescence data.
# Tox21 Assay Protocol Summary: 5 uL of culture medium (MEM containing 10% FBS) per well was dispensed into black wall/clear bottom 1536-well plates using a Multidrop Combi Dispenser (ThermoFisher Scientific, Waltham, MA). After 23 nL compound or DMSO vehicle was transferred into assay plate by a pintool work station (Kalypsys, San Diego, CA), fluorescence intensities in the assay plates were measured by an Envision (PerkinElmer, Shelton, CT) plate reader using three labels for measuring blue, green and red fluorescence at […] 460, 535 and 590nm respectively.
# % is set by controls: 0 for no effect and ±100 for the full control effect.
SMILES,"fluorescence, % of fluorescein control",outcome
CC(C)OC(=O)CCC(=O)OC(C)C,-0.149%,
CCCCCCCCCCCCCCCCCCOCCO,-0.0027% [at 18.6 µM],
COS(=O)(=O)O,0.0448%,
CO/N=C(/C(=O)N[C@@H]1C(=O)N2C(C(=O)[O-])=C(C[n+]3ccn4ncccc43)CS[C@H]12)c1nsc(N)n1,,inactive
CCCCCCCCCCCCCCC(=O)NC(CO)CCCCCCCCCCCCCC (stereo not given),-0.0117%,
COc1c2occc2c(OC)c2c(=O)cc(C)oc12,0.0616% [at 18.6 µM],
c1ccc(B(c2ccccc2)c2ccccc2)cc1,-0.0414%,
O=C1CCCCO1,-0.0019%,
CC(=O)CC(=O)Nc1ccc(C)cc1C,0.118%,
Cc1c(NC(=O)c2cccnc2)c(=O)n(-c2ccccc2)n1C,-0.0688% [at 18.6 µM],
O=C(CN1CCNCC1)NC1CCCCC1,0.0645% [at 46 µM],
COc1cc2c(cc1OC)C(=O)C(CC1CCN(Cc3ccccc3)CC1)C2 (stereo not given),0.0051% [at 46 µM],
C=C(C)C1CC=C(C)C(=O)C1 (stereo not given),0.12%,
OC[C@@H](O)C(O)[C@@H](O)CO (stereo not given in full),-0.0675% [at 95.7 µM],
OCCN1CCOCC1,-0.136%,
Nc1nnnn1-c1ccccc1,0.0468% [at 46 µM],
CCCCSCCCC,0.0018%,
C=C(C)c1cccc(C(C)(C)N=C=O)c1,-0.111%,
[O]=[Mo](=[O])=[O],-0.0406% [at 18.6 µM],
Cc1ccccc1C(N)=O,0.0005%,

SMILES,"fluorescence, % of fluorescein control",outcome
CC1CCc2c(N3CCC(O)CC3)c(F)cc3c(=O)c(C(=O)O)cn1c23 (stereo not given),0.008% [at 46 µM],
CC1=C(C(=O)O)N2C(=O)[C@@H](NC(=O)[C@H](N)c3ccccc3)[C@H]2SC1,-0.0046% [at 46 µM],
COC(=O)c1cc(Cl)cc(Cl)c1,0.0274%,
COc1nc(N)nc2nc[nH]c12,-0.0448%,
CC(=O)CCc1ccc(OC(C)=O)cc1,-0.0137%,
OCC(O)CN1CCN(c2ccccc2)CC1 (stereo not given),-0.23% [at 46 µM],
CCC(C)C(C)=O (stereo not given),0.0547%,
OC[C@H]1O[C@@H](O[C@@H]2[C@@H](CO)O[C@](O)(CO)[C@H]2O)[C@H](O)[C@@H](O)[C@H]1O,0.0449% [at 46 µM],
O=C(O)c1cc2ccccc2nc1C(=O)O,-0.158%,
CCO,-0.0075% [at 95.7 µM],
CCCCC1CCC(O)CC1 (stereo not given),-0.0051%,
CCCCCCC1(C)CCC(=O)O1 (stereo not given),-0.0057%,
CCCC(=O)OCCC(C)CCC=C(C)C (stereo not given),0.0441%,
CCC(=O)c1c(O)cc(O)cc1O,0.112% [at 46 µM],
CC(=O)CCC1=C(C)CCCC1(C)C,-0.0099%,
c1ccc(-c2nn[nH]n2)cc1,-0.103%,
CO[C@@]1(NC(=O)Cc2cccs2)C(=O)N2C(C(=O)O)=C(COC(N)=O)CS[C@@H]21,,inactive
COC(C)(OC)OC,0.0212%,
CCCC(=O)Nc1ccc(OCC(O)CNC(C)C)c(C(C)=O)c1 (stereo not given),-0.0602% [at 18.6 µM],
C=CC(=O)OCC1CCCO1 (stereo not given),0.012%,
